Active and inactive are the calls of the source.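 Rule for the calls: active = viability at or below 21.59%, 3 SD under the median of tested compounds; inactive = the rest.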
Experiment: growth suppression of PTEN-null HCT116 cells, cell-based, validation, diverse DP compound set (AID 999);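 note: 100% = median luminescence of untreated cell control wells and 0% = no signal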
Settings: CellTiter-Glo, 60 h, at 10 µM, active compounds read low

SMILES	viability
COC(=O)Nc1nc2ccc(C(=O)c3cccs3)cc2[nH]1	50.2% (inactive)
CCOC(=O)c1c(N)sc(C)c1-c1ccccc1	105% (inactive)
O=C(O)c1cc(=O)c2c(OCC(O)COc3cccc4oc(C(=O)O)cc(=O)c34)cccc2o1	98.8% (inactive)
